Source: PubChem BioAssay (Sanford-Burnham Center for Chemical Genomics)
CYP2C19 act: activators of human cytochrome P450 2C19; recombinant CYP2C19, luciferin-H EGE luminescence; active compounds read high; 0 = fully inhibited enzyme, 1 = untreated enzyme; activation factor at 5 µM; 96,000 tested, under 10 active; AID 1025;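 active = activation factor of at least 2 at 5 µM in the primary screen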;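 note: 0 = wells with 2.5 mM tranylcypromine and 1 = vehicle-only wells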
CYP2C9 activ: increases human cytochrome P450 2C9 activity; P11712; recombinant CYP2C9, luciferin-H conversion, luminescence; active compounds read high; factor 1 = untreated enzyme, 0 = blocked; activation factor at 5 µM; 96,000 compounds, 1.4% hits; AID 1024;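 active = activation factor of 2 or more for CYP2C9 at a 5 µM dose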;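 note: 0 = sulfaphenazole-blocked wells and 1 = vehicle-only wells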
PTK2B oligo ant: blocks oligomerization of human Pyk2 in cells | Q293 cells, Pyk2 FERM NanoBiT luminescence; active compounds read low | z-score (the deposit names both 25 µM and 10 µM) | 99,000 compounds, 0.83% hits;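 active = Z-score of -3 or lower, scaled per plate to the spread of control and sample wells; inactive = z-score above -3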;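 note: negative z-score means lost luminescence so less FERM oligomerization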
Target sequence (Q14289 whole entry, looked up): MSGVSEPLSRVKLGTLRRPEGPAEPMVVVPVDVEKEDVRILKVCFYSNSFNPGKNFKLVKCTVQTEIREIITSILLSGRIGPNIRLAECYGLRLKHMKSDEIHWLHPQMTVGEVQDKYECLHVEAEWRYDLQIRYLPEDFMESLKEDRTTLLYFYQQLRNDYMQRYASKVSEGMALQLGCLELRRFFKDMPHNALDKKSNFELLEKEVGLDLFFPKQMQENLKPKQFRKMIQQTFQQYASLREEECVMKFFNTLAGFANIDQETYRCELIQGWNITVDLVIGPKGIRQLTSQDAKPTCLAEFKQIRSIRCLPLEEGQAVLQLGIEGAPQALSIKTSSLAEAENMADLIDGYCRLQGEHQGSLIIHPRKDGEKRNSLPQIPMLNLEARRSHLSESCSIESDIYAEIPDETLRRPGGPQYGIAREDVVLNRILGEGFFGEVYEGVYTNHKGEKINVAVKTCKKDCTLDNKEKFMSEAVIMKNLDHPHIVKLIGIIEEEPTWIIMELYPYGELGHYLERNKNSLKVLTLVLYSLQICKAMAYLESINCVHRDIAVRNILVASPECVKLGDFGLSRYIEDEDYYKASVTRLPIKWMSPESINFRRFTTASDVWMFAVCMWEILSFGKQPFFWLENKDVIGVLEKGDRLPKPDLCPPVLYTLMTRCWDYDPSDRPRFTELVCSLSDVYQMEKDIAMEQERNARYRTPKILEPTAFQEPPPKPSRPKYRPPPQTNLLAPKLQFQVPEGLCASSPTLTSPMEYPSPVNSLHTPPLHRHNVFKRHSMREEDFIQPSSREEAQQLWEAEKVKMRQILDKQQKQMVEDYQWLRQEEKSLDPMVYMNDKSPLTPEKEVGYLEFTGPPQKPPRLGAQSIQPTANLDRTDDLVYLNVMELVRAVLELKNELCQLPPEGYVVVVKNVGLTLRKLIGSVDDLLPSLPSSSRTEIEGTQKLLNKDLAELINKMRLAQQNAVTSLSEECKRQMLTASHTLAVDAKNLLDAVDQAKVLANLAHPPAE
CYP2C19 inhib: inhibitors of human CYP2C19; P33261; CYP2C19 Supersomes, luciferin-H EGE luminescence, 30 min; inhibition, % at 5 µM; 96,000 compounds, 21% hits; AID 778;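 active = CYP2C19 inhibition above a set limit at 5 µM in the primary screen, cut at about 50% in these data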;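 note: plate controls were negative control wells for no effect and 2.5 mM tranylcypromine positive control for full effect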
CYP2C9 inhib: blocks human cytochrome P450 2C9. P11712. CYP2C9 Supersomes, luciferin-H conversion, luminescence. inhibition, % at 5 µM. 96,000 compounds, 20% hits. AID 777;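 active = blocking of liver enzyme CYP2C9 beyond about 50% at 5 µM, limit read from the data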
* = called active by the depositor; . = no result shown. Rows were chosen to be rich in hits. Some 28% of all compounds tested hit in one or more screens of this group.

SMILES	CYP2C19 act	CYP2C9 activ	PTK2B oligo ant	CYP2C19 inhib	CYP2C9 inhib
CCCn1c(SCC(=O)NCCc2ccccc2)nnc1-c1ccco1	.	.	-0.15	.	.
O=C1CC(N2CCN(c3ccccc3)CC2)C(=O)N1CCc1ccccc1 (stereo unspecified)	0.9	0.9	-0.02	10.2	5.7
Cc1c(N2C(=O)c3ccccc3C2=O)c(=O)n(-c2ccccc2)n1C	1.1	1.1	-0.42	-10.6	-5.5
Cc1noc(C)c1S(=O)(=O)N1CCN(c2ccccc2)CC1	0.2	0.3	.	80.4*	69.4*
COc1ccc2[nH]c3c(N4CCN(Cc5ccc6c(c5)OCO6)CC4)ncnc3c2c1	0.4	0.2	-1.37	57.9*	82.2*
COc1cc(OC)nc(NC(=O)CSc2nc3ccccc3o2)n1	0.1	1.2	0.64	85.6*	-18.9
O=C(Nc1cccc2c1[nH]c1ccccc12)C(F)(F)F	.	.	0.12	.	.
COc1ccc(CCC(=O)Nc2ccc(-c3noc(-c4ccc(OC)c(OC)c4)n3)cc2)cc1	0.8	0.3	1.45	15.7	68.7*
O=C(CCC(=O)N1CCc2ccccc21)Nc1ccccc1	0.1	0.6	1.38	92.5*	36.9
O=C(NNC(=O)c1cc(OCC(F)(F)F)ccc1OCC(F)(F)F)c1cccc(C(F)(F)F)c1	0.8	0.6	0.73	23.9	39.5
COc1ccc(-n2c(Cc3cccn3C)nnc2SCC(=O)Nc2ccc(F)cc2)cc1	0.7	0.5	.	28.3	49.2
CCCCC(=O)Nc1cccc2c1C(=O)N(c1ccccc1)C2=O	0.5	0.3	-1.17	50.9*	66.9*
Cc1cccc(OCCCC(=O)Nc2ccc(N3CCOCC3)cc2)c1	0.6	0.5	1.64	38.7	47.6
Cc1ccc(-c2csc(/C(C#N)=C(\O)CN3CCN(C(=O)c4ccco4)CC3)n2)cc1	1	0.5	0.15	0.7	47.7
CCOC(=O)c1c(NC(=O)CN2CCOCC2)sc2c1CCCC2=O	0.8	0.5	0.99	18.3	51.4*
O=C(NCc1ccco1)C1CCN(c2nc3ccccc3n2Cc2ccccc2F)CC1	0.7	0.8	.	33.1	23.4
COc1ccc(Nc2ncnc3sc(-c4ccccc4)cc23)cc1	1.1	1.1	-1.21	-14.8	-8.9
OCCOCCOCCn1c2ccccc2c2ccccc21	0.2	0.7	-0.29	81.7*	28.6
Cc1ccc(S(=O)(=O)N2CCCN(S(=O)(=O)c3ccc4c(c3)OCCO4)CC2)cc1	0.7	2.7*	-3.01*	26.7	-171.1
COCCOC(=O)C1=C(N)OC2=C(C(=O)CC(C)(C)C2)C1c1cccnc1 (stereo unspecified)	0.7	0.8	-0.44	26.6	15.7
CCCCCOc1ccc(C2C(C(C)=O)=C(C)Nc3ncnn32)cc1OC (stereo unspecified)	0.8	0.5	-0.79	15.0	54.0*
COC(=O)Cn1c(CN(Cc2ccccc2)Cc2ccccc2)nc2c1c(=O)[nH]c(=O)n2C	0.7	0.5	-0.1	34.8	52.7*
CC(Sc1ccc(Cl)cc1)C(=O)Nc1ccc(S(=O)(=O)N2CCOCC2)cc1 (stereo unspecified)	0.5	0.4	-1.19	49.8	62.1*
CS(=O)(=O)NCCSc1nnnn1-c1ccccc1	0.5	1.2	1.13	51.5*	-16.7
CCOc1ccccc1NC(=O)Cn1c(=O)n(CCC(=O)NC2CCCC2)c(=O)c2ccccc21	0.6	0.3	1.8	39.8	73.5*
SMILES	CYP2C19 act	CYP2C9 activ	PTK2B oligo ant	CYP2C19 inhib	CYP2C9 inhib
CC(=O)N1CCCc2cc(S(=O)(=O)NCc3ccc(C)cc3)ccc21	0.2	1	0.67	81.6*	0.0
CC1CN(Cc2ccc(Cl)cc2Cl)CC(C)O1 (stereo unspecified)	0.5	0.9	-0.07	53.5*	14.6
O=C(c1ccc(S(=O)(=O)N2CCOCC2)cc1)N1CCc2ccccc2C1	1	1	0.71	1.0	-0.8
CCCCCn1c(CN2CCN(c3cccc(Cl)c3)CC2)nc2c1c(=O)n(C)c(=O)n2C	0.8	0.5	-0.02	21.6	54.6*
O=S(=O)(NCCc1cn2ccccc2n1)c1ccc2c(c1)OCCO2	0.3	1.2	.	69.6*	-18.4
Cc1ccc(C(=O)c2c(NC(=O)c3cccnc3)sc3c2CCCC3)cc1	0.8	0.8	-1.69	24.5	15.1
O=C(Nc1nc(-c2ccc(S(=O)(=O)N3CCCC3)cc2)cs1)c1cccs1	0.7	0.4	-3.21*	33.4	61.6*
CCc1c(C#N)c(SCCC(=O)Nc2ccc(F)cc2)nc2c1C(=O)CC(C)(C)C2	0	0	-3.23*	97.6*	97.0*
Cc1ccccc1-c1nc(CS(=O)(=O)CC(=O)NCc2ccccc2)c(C)o1	0.6	0.9	.	39.4	8.2
Cc1ccccc1NCc1ccccc1O	0.4	0.8	0.69	58.7*	24.7
CC1=C2C(CCS2(=O)=O)CC2(C1)C(=O)OC(C)(C)OC2=O (stereo unspecified)	0.2	1	-0.15	81.9*	2.6
CN1CCN(C(=O)c2cc3sccc3n2CC(=O)c2ccccc2)CC1	0.8	1.1	-0.88	15.6	-6.4
CCOC(=O)C1=C(Cc2ccc(Cl)cc2)C(=O)c2ccccc2C1=O	0	0.1	-0.9	99.5*	94.8*
CCCC(=O)Nc1c(C(=O)OCC)[nH]c2ccccc12	0.9	0.9	.	11.8	5.3
CC1CCN(CC(=O)NC(=O)NCc2ccccc2)CC1	.	.	0.97	.	.
Cc1nc(CN2CCCC2=NC#N)n(-c2ccccc2)n1	1	0.9	0.53	-0.7	11.5
N#Cc1nc(COc2ccccc2)oc1N1CCCCCC1	0.9	0.8	.	14.6	22.7
COc1ccc2c(C)cc(SCC(=O)Nc3c(C)n(C)n(-c4ccccc4)c3=O)nc2c1	0.9	0.9	0.33	11.8	11.3
CN(Cc1ccccc1)Cc1nc2c(c(=O)n(C)c(=O)n2C)n1CCc1ccccc1	.	.	-0.1	.	.
CCc1cc2c(=O)nc3n(c2s1)Cc1ccccc1/C3=C(/O)c1cccc([N+](=O)[O-])c1	1.1	0.5	0.17	-13.2	51.6*
CC(C)C(NC=C1C(=O)OC(C)(C)OC1=O)C(=O)O (stereo unspecified)	1	0.3	0.23	2.3	65.0*
COc1ccc(S(=O)(=O)N2CCN(CC(=O)Nc3cc(C(F)(F)F)ccc3Cl)CC2)cc1	.	.	0.74	.	.
Nc1c(N2CCCCC2)c(=O)[nH]c(=O)n1-c1ccccc1	0.5	1	0.46	54.8*	-3.7
CCCCc1ccc(S(=O)(=O)Nc2cc(C)on2)cc1	0.6	0	-0.01	43.9	96.1*
